Measured values taken from PubChem BioAssay (Tox21).
Values joined by “and” are separate entries in the source; they are usually repeats but may differ in a detail not shown here. Equal entries are not always repeated. Results filed as inconclusive are left out. Active and inactive are the calls of the source. Unless noted, the call rests on the fitted dose curve; in most records, active means well fitted curve in the direction sought with a large enough effect in the repeat runs; inconclusive means weak or mixed curves; inactive means no such curve, though single readings can be large; an effect the other way counts as inactive or inconclusive.

Assays:
[1] = qHTS assay to identify small molecule antagonists of the estrogen related receptor (ERR) signaling pathway from Tox21 library - cell viability counter screen (AID 1224834); further: nearly all actives have a fitted effect of over 30% in size
Outline: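 Multiplexed viability counter screen in ERR cells: 17.5 h compound exposure at 37 C, CellTiter-Fluor added, 30 min at 37 C/5% CO2, fluorescence read.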

[2] = molecular target: Luciferin 4-monooxygenase (Photinus pyralis) (UniProt P08659); experiment: qHTS assay to identify small molecule inhibitors of firefly luciferase (AID 1224835); further: nearly all actives have a fitted effect of over 25% in size; further: potency means the concentration at half of the fitted maximal effect
Outline: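 Biochemical qHTS: compounds run as interplate titrations against purified firefly enzyme, with D-luciferin and ATP each at its KM concentration. Light output recorded by CCD imaging.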

[3] = qHTS assay to identify small molecule agonists of the constitutive androstane receptor (CAR) signaling pathway - cell viability counter screen (AID 1224836); further: nearly all actives have a fitted effect of over 45% in size
Outline: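 Double-stable HepG2 hepatoma cells (hCAR plus CYP2B6-2.2kb) are treated for 23 h at 37 C with test compounds in 15-point concentration series. PK11195 at 0.75 uM final is co-added. Cell viability is quantified by CellTiter-Fluor.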

[4] = qHTS assay to identify small molecule antagonists of the constitutive androstane receptor (CAR) signaling pathway - cell viability counter screen (AID 1224837); further: nearly all actives have a fitted effect of over 45% in size
Outline: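 Read-out: CellTiter-Fluor fluorescence after 23 hr at 37 C/5% CO2. Cells: HepG2 double-stable for hCAR and CYP2B6-2.2kb. Compounds tested at 15 concentrations in the presence of CITCO, final concentration 50 nM.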

[5] = molecular target: Nuclear receptor subfamily 1 group I member 3 (Homo sapiens) (UniProt Q14994); experiment: qHTS assay to identify small molecule antagonists of the constitutive androstane receptor (CAR) signaling pathway (AID 1224838);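 further: HepG2 cells stably expressing hCAR with CYP2B6 luciferase reporter stimulated by CITCO; nearly all actives have a fitted effect of over 40% in size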
Outline: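 Read-out: ONE-Glo luciferase luminescence after 30 min at room temperature. HepG2-CYP2B6-hCAR double-stable cells, compounds in 15-point titration plus 50 nM CITCO final, 24 h at 37 C/5% CO2.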

[6] = molecular target: Nuclear receptor subfamily 1 group I member 3 (Homo sapiens) (UniProt Q14994); experiment: qHTS assay to identify small molecule agonists of the constitutive androstane receptor (CAR) signaling pathway (AID 1224839);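 further: HepG2 cells stably carrying human CAR and a CYP2B6 luciferase reporter; nearly all actives have a fitted effect of over 15% in size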
Outline: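 Readout: firefly luciferase luminescence via ONE-Glo. System: HepG2 double-stable for hCAR and CYP2B6-2.2kb. Conditions: 15-point compound titration, PK11195 at 0.75 uM final, 24 h incubation.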

[7] = qHTS assay to identify small molecule antagonists of the estrogen related receptor signaling pathway with the pleiotropic PPARgamma coactivator (PGC) from Tox21 10K library - cell viability counter screen (AID 1224840; active means well fitted cell-killing curve with a large enough effect in the repeat runs, not every such curve was filed as active; further: nearly all actives have a fitted effect of over 40% in size)
Outline: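 Fluorescence read-out of CellTiter-Fluor viability reagent, added after cells had been exposed to compound in DMSO for 17.5 h at 37 C; 30 min development at 37 C/5% CO2. Cells: PGC/ERR line, 2,000/well.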

[8] = qHTS assay to identify small molecule antagonists of the estrogen related receptor signaling pathway with the pleiotropic PPARgamma coactivator (PGC) from Tox21 10K library (AID 1224841; call rule not given here; further: actives are mostly falling curves and most rising ones were filed inactive; nearly all actives have a fitted effect of over 50% in size)
Outline: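 Luminescence read-out (One-Glo luciferase reagent, 30 min at room temperature) from PGC/ERR cells exposed to DMSO-dissolved test compounds for 18 h at 37 C; cells, 2,000 per well, had been preincubated 6 h before compound transfer.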

[9] = qHTS assay to identify small molecule agonists of the estrogen related receptor signaling pathway with the pleiotropic PPARgamma coactivator (PGC) from Tox21 10K library (AID 1224842); further: nearly all actives have a fitted effect of over 15% in size
Outline: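 PGC/ERR reporter cell line, 2,000 cells per well, incubated 6 h at 37 C before 23 nL compound in DMSO was added. After 18 h at 37 C, One-Glo luminescence read following 30 min at room temperature.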

[10] = molecular target: Thyrotropin receptor (Homo sapiens) (UniProt P16473); experiment: qHTS assay to identify small molecule agonists of the thyroid stimulating hormone receptor (TSHR) signaling pathway (AID 1224843; calls by dose curve; further: nearly all actives have a fitted effect of over 45% in size)
Outline: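 Agonist-mode screen: TSHR HEK293 cells received test chemicals for half an hour at room temperature, then HTRF cAMP detection reagents for one hour prior to fluorescence measurement. Each chemical ran as a 15-concentration series, triplicated.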

[11] = qHTS assay to identify small molecule agonists of the hypoxia (HIF-1) signaling pathway - cell viability counter screen (AID 1224844; calls by dose curve; further: nearly all actives have a fitted effect of over 50% in size)
Outline: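 CellTiter-Glo luminescence read-out, 30 min RT, taken in the same wells as the beta-lactamase HRE reporter assay; HRE-bla ME-180 cells, 0.5% dialyzed FBS, 17 hr compound treatment at 37C, 5% CO2.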

[12] = qHTS assay to identify small molecule agonists of H2AX (AID 1224845; active means well fitted activation curve with a large enough effect in the signal ratio in the repeat runs, not every such curve was filed as active; the % refers to the signal ratio)
Outline: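 Wild-type CHO-K1 cells, plated overnight, exposed 3hr at 37C to 15 concentrations (0.76% DMSO final). Lysed, then HTRF anti-pH2AX (S139) cryptate and anti-H2AX-d2 antibodies, 24 hr room temperature; 665/620 nm emission read.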

[13] = qHTS assay to identify small molecule agonists of the hypoxia (HIF-1) signaling pathway (AID 1224846; active means well fitted activation curve with a large enough effect in the signal ratio in the repeat runs, not every such curve was filed as active; the % refers to the signal ratio)
Outline: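 Beta-lactamase FRET read-out (CCF4-AM substrate) from ME-180 cells carrying an HRE-driven bla reporter, after 17 hrs compound exposure at 37C/5% CO2. Cells were seeded at 2,000 per well in 0.5% dialyzed FBS medium and preincubated 5 hrs.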

[14] = qHTS assay to identify small molecule antagonists of the estrogen related receptor (ERR) signaling pathway from Tox21 library (AID 1224848); further: nearly all actives have a fitted effect of over 50% in size
Outline: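 Quantitative high-throughput format: ERR reporter cells (2,000/well) pre-incubated 6 h, treated 18 h at 37 C with compounds in DMSO alongside positive and negative controls, then read by ONE-Glo luminescence.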

[15] = qHTS assay to identify small molecule agonists of the estrogen related receptor (ERR) signaling pathway from Tox21 library (AID 1224849; calls by dose curve; further: nearly all actives have a fitted effect of over 15% in size); settings: ERR reporter cell line, ONE-Glo luciferase, 18 h; at 92.4 µM (top of the series)
Outline: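 Luminescence readout (ONE-Glo, 30 min RT) after 18 h compound exposure at 37 C of NTP-supplied ERR reporter cells; cells were plated 6 h before compound addition by pin tool.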

[16] = qHTS RealTime-Glo MT Cell Viability Assay in HepG2 cells - 24 hour (AID 1224867); further: nearly all actives have a fitted effect of over 50% in size
Outline: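 Compound treatment began 5 h after plating HepG2 cells (600/well) with NanoLuc luciferase and prosubstrate. Plates stayed at 37 C for 40 h; luminescence was captured at six time points, 0 h through 40 h.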

[17] = qHTS RealTime-Glo MT Cell Viability Assay in HEK293 cells - 32 hour (AID 1224868)
Outline: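 Quantitative high-throughput screen of the Tox21 10K library in HEK293: cells and RealTime-Glo reagents plated together, compound added at 5 h, luminescence monitored through 40 h at 37 C.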

[18] = A CellTox Green Cytotoxicity Assay to monitor cytotoxicity in HEK293 cells - 0 hour (AID 1224869); further: nearly all actives have a fitted effect of over 50% in size
Outline: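 Read-out: fluorescence of a cell-impermeant cyanine dye staining DNA of dead cells, proportional to cytotoxicity. HEK293, 600 cells/well with reagent, compound (23 nL DMSO) added after 5 h; reads at 0, 8, 16, 24, 32, 40 h.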

[19] = qHTS RealTime-Glo MT Cell Viability Assay in HepG2 cells - 40 hour (AID 1224870); further: nearly all actives have a fitted effect of over 50% in size
Outline: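 HepG2 cells (600/well) mixed with RealTime-Glo MT reagent, settled 5 h at 37 C/5% CO2 before compound addition. Nonlytic NanoLuc luminescence from viable-cell prosubstrate reduction read repeatedly during 40 h treatment at 37 C.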

[20] = qHTS assay to identify small molecule agonists of H2AX - cell viability counter screen (AID 1224847; calls by dose curve; further: top concentration of the series differs between compounds; nearly all actives have a fitted effect of over 30% in size)
Outline: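 For this counter screen, overnight-attached CHO-K1 cells received test compounds (15 concentrations, 0.76% DMSO final); 3 hr later at 37C, CellTiter-Glo reagent was added and luminescence recorded after 30 min at room temperature.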
On the % scale 0 is the no-effect control and ±100 the full control effect.

Thyrotropin receptor (Homo sapiens), sequence (P16473 whole entry, looked up): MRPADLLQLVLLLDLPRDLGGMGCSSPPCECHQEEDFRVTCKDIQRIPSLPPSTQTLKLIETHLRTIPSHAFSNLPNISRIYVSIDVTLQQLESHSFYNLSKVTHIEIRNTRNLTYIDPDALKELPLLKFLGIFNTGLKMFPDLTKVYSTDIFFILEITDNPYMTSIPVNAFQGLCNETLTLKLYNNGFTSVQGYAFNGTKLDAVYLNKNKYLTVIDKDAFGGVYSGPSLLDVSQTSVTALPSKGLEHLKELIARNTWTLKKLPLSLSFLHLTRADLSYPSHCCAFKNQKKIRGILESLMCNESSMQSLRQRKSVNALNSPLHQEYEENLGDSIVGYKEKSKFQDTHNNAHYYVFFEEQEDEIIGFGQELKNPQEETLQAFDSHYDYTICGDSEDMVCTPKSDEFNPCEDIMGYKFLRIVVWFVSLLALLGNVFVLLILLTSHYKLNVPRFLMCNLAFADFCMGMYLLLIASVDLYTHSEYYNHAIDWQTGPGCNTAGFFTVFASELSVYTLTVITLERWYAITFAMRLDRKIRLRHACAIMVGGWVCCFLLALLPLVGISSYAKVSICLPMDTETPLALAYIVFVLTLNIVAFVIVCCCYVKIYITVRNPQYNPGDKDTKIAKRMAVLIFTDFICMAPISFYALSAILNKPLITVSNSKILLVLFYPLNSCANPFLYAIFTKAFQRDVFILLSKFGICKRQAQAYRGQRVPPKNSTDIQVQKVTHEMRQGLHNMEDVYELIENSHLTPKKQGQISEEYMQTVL
Nuclear receptor subfamily 1 group I member 3 (Homo sapiens), sequence (Q14994 whole entry, looked up): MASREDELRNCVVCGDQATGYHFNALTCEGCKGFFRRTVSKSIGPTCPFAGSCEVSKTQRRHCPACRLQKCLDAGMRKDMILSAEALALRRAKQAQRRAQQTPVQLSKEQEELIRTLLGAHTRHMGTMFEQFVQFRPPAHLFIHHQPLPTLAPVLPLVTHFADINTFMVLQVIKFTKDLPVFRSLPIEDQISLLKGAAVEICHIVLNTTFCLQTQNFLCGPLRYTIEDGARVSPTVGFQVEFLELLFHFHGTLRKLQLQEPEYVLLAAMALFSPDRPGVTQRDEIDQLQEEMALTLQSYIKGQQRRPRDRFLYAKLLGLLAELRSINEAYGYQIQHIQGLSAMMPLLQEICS
Luciferin 4-monooxygenase (Photinus pyralis), sequence (P08659 whole entry, looked up): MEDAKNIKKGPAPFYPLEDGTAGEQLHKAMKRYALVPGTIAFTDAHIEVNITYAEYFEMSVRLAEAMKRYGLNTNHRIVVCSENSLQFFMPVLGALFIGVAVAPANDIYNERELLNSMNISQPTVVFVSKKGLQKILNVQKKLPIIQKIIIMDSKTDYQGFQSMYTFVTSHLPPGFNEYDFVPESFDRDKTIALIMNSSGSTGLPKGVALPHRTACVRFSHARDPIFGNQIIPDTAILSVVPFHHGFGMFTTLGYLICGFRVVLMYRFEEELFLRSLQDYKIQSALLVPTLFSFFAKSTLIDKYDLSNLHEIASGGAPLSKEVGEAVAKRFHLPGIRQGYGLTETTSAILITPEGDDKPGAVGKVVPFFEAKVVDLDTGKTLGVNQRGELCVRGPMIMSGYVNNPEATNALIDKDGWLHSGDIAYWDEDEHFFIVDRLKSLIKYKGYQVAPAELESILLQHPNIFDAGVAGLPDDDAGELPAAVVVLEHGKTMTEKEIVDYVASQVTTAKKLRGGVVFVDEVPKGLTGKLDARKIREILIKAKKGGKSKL

CCOC(=O)C(C)C(C)=O (centres undefined)
inactive: Potency [1] | Potency [2] | Potency [3] | Potency [4] | Potency [5] | Potency [6] | Potency [7] | Potency [8] | Potency [9] | Potency [10] | Potency [11] | Potency [12] | Potency [13] | Potency [14] | activity change, positive = activation [15] 5% | Potency [16] | Potency [17] | Potency [18] | Potency [19]

Cc1cccc([N+](=O)[O-])c1C(=O)O
inactive: Potency [1] | Potency [2] | Potency [3] | Potency [4] | Potency [5] | Potency [6] | Potency [7] | Potency [8] | Potency [9] | Potency [10] | Potency [11] | Potency [12] | Potency [13] | Potency [20] | Potency [14] | activity change, positive = activation [15] 4.9% | Potency [16] | Potency [17] | Potency [18] | Potency [19]

O=C(Oc1ccccc1)c1ccccc1O
active: Potency [2] 31.9 µM and 22.4 µM
inactive: Potency [1] | Potency [3] | Potency [4] | Potency [5] | Potency [6] | Potency [7] | Potency [10] | Potency [11] | Potency [12] | Potency [13] | Potency [20] | Potency [17] | Potency [18] | Potency [19]
